# Assay results taken from PubChem BioAssay (Tox21).
# Records with an inconclusive call do not appear. Entries that show only a call come without a potency. The source made the active and inactive calls. Unless noted, calls come from the whole dose curve; as a rule, active = well fitted curve in the direction sought with a large enough effect in the repeat runs; inconclusive = weak or mixed curves; inactive = no such curve, though single readings can be large; an effect the other way counts as inactive or inconclusive.
# Tests used:
# [1] = qHTS assay for small molecule agonists of the p53 signaling pathway (AID 651631; calls by dose curve; note: nearly all actives have a fitted effect of over 15% in size; note: potency is the fitted concentration of half-maximal effect)
# Summary of the method: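 HCT-116 p53RE-bla reporter line, 16 h compound treatment at 37 °C, then fluorescence after 2 h with B/G FRET substrate.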
# [2] = qHTS assay for small molecules that induce genotoxicity in human embryonic kidney cells expressing luciferase-tagged ATAD5 (AID 651632); note: nearly all actives have a fitted effect of over 15% in size; note: potency is the fitted concentration of half-maximal effect
# Summary of the method: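 Concentration-response screen for ATAD5 upregulation in HEK293T luciferase reporter cells; 16 hr treatment at 37C, then luminescence after 30 min with Amplite at room temperature.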
# [3] = qHTS assay for small molecule agonists of the p53 signaling pathway - cell viability (AID 651633; calls by dose curve;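 note: p53RE-bla HCT reporter cells with a stable beta-lactamase p53 reporter; nearly all actives have a fitted effect of over 30% in size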)
# Summary of the method: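 p53RE-bla cells were treated with compound for 16 hours at 37 C. Cytotoxicity was then measured as CellTiter-Glo luminescence after 30 min at room temperature.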
# [4] = qHTS assay for small molecules that induce genotoxicity in human embryonic kidney cells expressing luciferase-tagged ATAD5 - cell viability (AID 651634; calls by dose curve; note: nearly all actives have a fitted effect of over 25% in size)
# Summary of the method: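 15.5 hr compound or vehicle exposure of HEK293T cells expressing luciferase-tagged ATAD5 at 37C; live-cell protease activity is read by fluorescence after 30 min of CellTiter-Fluor.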
# [5] = qHTS assay for small molecule disruptors of the mitochondrial membrane potential (AID 720635); note: potency is the fitted concentration of half-maximal effect
# Summary of the method: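 HepG2 cells exposed to compound 1 hr at 37C, then Mito-MPS dye 30 min. Ratio read of aggregate (540/590 nm) versus monomer (490/535 nm) fluorescence.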
# [6] = qHTS assay to test for compound auto fluorescence at 590 nm (red) in HepG2 cells (AID 720674)
# Summary of the method: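 HepG2 cells, 2,000 per well in MEM with 10% FBS, attached overnight at 37 C, then got 23 nL compound or DMSO. After 1 hr at 37 C, 5% CO2, red fluorescence was read at 540/590 nm against Rose Bengal sodium as reference.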
# [7] = qHTS assay to test for compound auto fluorescence at 535 nm (green) in HepG2 cells (AID 720675)
# [8] = qHTS assay to test for compound auto fluorescence at 460 nm (blue) in HEK293 cells (AID 720678)
# Summary of the method: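 Blue-channel (Ex/Em 405/460 nm) intensity measured in HEK293 cultures after overnight compound exposure at 37C; signal expressed relative to triamterene. Cells plated 2,000 per well in 10% dialyzed FBS medium and allowed 4-5 hr to attach.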
# [9] = qHTS assay to test for compound auto fluorescence at 590 nm (red) in HEK293 cells (AID 720679)
# Summary of the method: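 Red-channel autofluorescence (Ex/Em 540/590 nm; Rose Bengal sodium reference) was measured after overnight 37C, 5% CO2 exposure of attached HEK293 cells, 2,000 per well in medium with 10% dialyzed FBS.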
# [10] = qHTS assay to test for compound auto fluorescence at 535 nm (green) in HEK293 cell free culture (AID 720682)
# Summary of the method: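 Steps: dispense DMEM/10% FBS into empty wells; pin in compound or DMSO; measure fluorescence at 485/535 nm. Values are fluorescein equivalents.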
# [11] = qHTS assay to test for compound auto fluorescence at 590 nm (red) in HEK293 cell free culture (AID 720683)
# Summary of the method: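 Cell-free wells of DMEM with 10% FBS received compound, and intrinsic fluorescence was read at excitation/emission 540/590 nm. Values expressed as equivalence to Rose Bengal sodium.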
# [12] = qHTS assay to test for compound auto fluorescence at 590 nm (red) in HepG2 cell free culture (AID 720684)
# Summary of the method: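 Auto fluorescence equivalency versus Rose Bengal sodium, red channel Ex/Em 540/590 nm; compounds in cell-free MEM/10% FBS; DMSO vehicle control.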
# [13] = qHTS assay to test for compound auto fluorescence at 460 nm (blue) in HepG2 cell free culture (AID 720685)
# Summary of the method: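 Cell-free plates of MEM plus 10% FBS received 23 nL compound or DMSO vehicle; blue-channel (405/460 nm) intensity scored against triamterene as reference fluorophore.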
# [14] = qHTS assay to test for compound auto fluorescence at 535 nm (green) in HepG2 cell free culture (AID 720686)
# [15] = qHTS assay to test for compound auto fluorescence at 460 nm (blue) in HepG2 cells (AID 720687)
# Summary of the method: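 HepG2 cells in MEM with 10% FBS, attached overnight at 37 C, were exposed to compound or DMSO for 1 hr at 37 C, 5% CO2. Blue fluorescence was read at 405/460 nm, with triamterene as reference fluorophore.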
# [16] = target: Glucocorticoid receptor (Homo sapiens) (UniProt P04150); test: qHTS assay to identify small molecule agonists of the glucocorticoid receptor (GR) signaling pathway (AID 720691; active = well fitted activation curve with a large enough effect in the signal ratio in the repeat runs, not every such curve was filed as active; the % refers to the signal ratio); details: GR-bla HeLa, beta-lactamase reporter ratio, 18 h; activation: at 62.4 µM (top of the series)
# Summary of the method: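 Measures GR pathway activation through a GRE-beta-lactamase reporter stably integrated in HeLa cells, with 18 h compound treatment at 37 C and fluorescence detection using a FRET substrate.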
# [17] = target: Glucocorticoid receptor (Homo sapiens) (UniProt P04150); test: qHTS assay to identify small molecule antagonists of the glucocorticoid receptor (GR) signaling pathway (AID 720692; active = well fitted inhibition curve with a large enough effect in the signal ratio in the repeat runs, not every such curve was filed as active; the % refers to the signal ratio)
# Summary of the method: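 Tox21 10K library screened in concentration-response for blockade of dexamethasone (5 nM final)-induced GRE-bla reporter activity in HeLa cells; 18 h treatment, fluorescence read.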
# [18] = qHTS assay to test for compound auto fluorescence at 535 nm (green) in HEK293 cells (AID 720680)
# [19] = qHTS assay to test for compound auto fluorescence at 460 nm (blue) in HEK293 cell free culture (AID 720681)
# Summary of the method: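 Compounds were added to cell-free DMEM with 10% FBS and fluorescence read directly. The blue channel used 405 nm excitation and 460 nm emission, with triamterene as the reference fluorophore.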
# [20] = qHTS assay for small molecule disruptors of the mitochondrial membrane potential - cell viability (AID 720634; calls by dose curve;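 note: human HepG2 liver cancer cells; nearly all actives have a fitted effect of over 20% in size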)
# Summary of the method: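 In this qHTS format, HepG2 cells plated overnight were pinned with compound, incubated 1 hr, and assayed for ATP luminescence with CellTiter-Glo after m-MPI dye addition.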
# Chain of Glucocorticoid receptor (Homo sapiens) (P04150 whole entry, looked up): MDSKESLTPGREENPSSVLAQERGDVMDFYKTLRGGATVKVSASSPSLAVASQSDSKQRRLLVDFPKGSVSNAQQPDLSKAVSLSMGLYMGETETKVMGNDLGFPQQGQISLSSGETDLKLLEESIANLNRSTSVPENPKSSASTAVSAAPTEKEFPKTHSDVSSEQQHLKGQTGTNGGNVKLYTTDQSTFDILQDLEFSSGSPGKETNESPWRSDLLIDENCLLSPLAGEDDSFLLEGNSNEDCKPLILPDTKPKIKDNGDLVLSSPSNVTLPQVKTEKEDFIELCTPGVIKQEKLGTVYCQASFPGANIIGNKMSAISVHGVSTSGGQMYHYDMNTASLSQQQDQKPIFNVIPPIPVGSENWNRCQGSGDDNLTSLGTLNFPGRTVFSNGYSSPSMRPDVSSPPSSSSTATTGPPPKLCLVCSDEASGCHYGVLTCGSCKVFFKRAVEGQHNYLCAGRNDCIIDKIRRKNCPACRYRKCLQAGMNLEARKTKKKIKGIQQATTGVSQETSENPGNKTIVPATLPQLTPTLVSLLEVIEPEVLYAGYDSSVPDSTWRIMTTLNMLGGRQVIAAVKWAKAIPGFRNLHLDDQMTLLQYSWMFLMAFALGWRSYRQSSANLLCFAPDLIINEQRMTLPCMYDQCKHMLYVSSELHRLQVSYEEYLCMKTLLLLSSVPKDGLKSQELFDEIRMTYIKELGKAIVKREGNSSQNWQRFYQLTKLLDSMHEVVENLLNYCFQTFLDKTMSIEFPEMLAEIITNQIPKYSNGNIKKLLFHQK
Structure (SMILES),Potency [1],Potency [2],Potency [3],Potency [4],Potency [5],Potency [6],Potency [7],Potency [8],Potency [9],Potency [10],Potency [11],Potency [12],outcome [13],Potency [14],outcome [15],Potency [16],Potency [17],Potency [18],Potency [19],Potency [20]
C[N+](C)(CCCCCC[N+](C)(C)C1c2ccccc2-c2ccccc21)C1c2ccccc2-c2ccccc21,inactive,inactive,inactive,inactive,inactive,inactive,inactive,inactive,inactive,inactive,inactive,inactive,inactive,inactive,inactive,inactive,inactive,–,–,–
CS(=O)(=O)Nc1cc2occ(NC=O)c(=O)c2cc1Oc1ccccc1,inactive,inactive,inactive,inactive,–,inactive,inactive,inactive,inactive,inactive,inactive,inactive,inactive,inactive,inactive,–,–,inactive,inactive,–
CC(=O)c1ccc2c(c1)N(CCCN1CCN(CCO)CC1)c1ccccc1S2,inactive,inactive,inactive,–,–,inactive,inactive,inactive,inactive,inactive,inactive,inactive,inactive,inactive,inactive,inactive,inactive,inactive,inactive,inactive
O=P(O)(O)OC(CO)CO,inactive,inactive,inactive,inactive,inactive,inactive,inactive,inactive,inactive,inactive,inactive,inactive,inactive,inactive,inactive,inactive,–,inactive,–,–
OC[C@H]1O[C@@H](O[C@H]2[C@H](O)[C@@H](O)[C@H](O)O[C@@H]2CO)[C@H](O)[C@@H](O)[C@@H]1O,inactive,inactive,inactive,inactive,–,inactive,–,inactive,inactive,inactive,inactive,inactive,inactive,inactive,inactive,inactive,inactive,inactive,inactive,inactive
CC(C)[C@@H](N)C(=O)O,inactive,inactive,inactive,–,–,inactive,inactive,inactive,inactive,inactive,inactive,inactive,inactive,inactive,inactive,inactive,–,inactive,inactive,inactive
CC1CC(OC(=O)C(O)c2ccccc2)CC(C)(C)C1 (centres undefined),inactive,inactive,inactive,inactive,13.3 µM (active),inactive,inactive,inactive,inactive,inactive,inactive,inactive,inactive,inactive,inactive,–,–,inactive,inactive,–
CCCCCCCCCCCCCCCCCCCCCC(=O)Nc1ccn([C@@H]2O[C@H](CO)[C@@H](O)[C@@H]2O)c(=O)n1,11.9 µM (active),inactive,inactive,–,inactive,inactive,inactive,inactive,inactive,inactive,inactive,inactive,inactive,inactive,inactive,inactive,–,inactive,–,–
CNc1cc(OC)c(C(=O)N[C@H]2CCN(Cc3ccccc3)[C@H]2C)cc1Cl,inactive,inactive,inactive,–,–,inactive,inactive,inactive,inactive,inactive,inactive,inactive,inactive,inactive,inactive,inactive,inactive,inactive,inactive,inactive
CCCOc1ccc2nc(NC(=O)OC)sc2c1,1.5 µM (active),1.88 µM (active),inactive,–,–,inactive,inactive,inactive,inactive,inactive,inactive,inactive,inactive,inactive,inactive,inactive,–,inactive,inactive,inactive
CC[C@H](CC[C@@H](C)[C@H]1CC[C@H]2[C@@H]3CC=C4C[C@@H](O)CC[C@]4(C)[C@H]3CC[C@]12C)C(C)C,inactive,inactive,inactive,–,–,inactive,inactive,inactive,inactive,inactive,inactive,inactive,inactive,inactive,inactive,inactive,inactive,inactive,inactive,inactive
COC(=O)[C@@H](N)CS,inactive,inactive,inactive,–,inactive,inactive,inactive,inactive,inactive,inactive,inactive,inactive,inactive,inactive,inactive,inactive,inactive,inactive,inactive,inactive
CN1c2cc(O)c(N=NC(N)=O)cc2CC1S(=O)(=O)O (centres undefined),inactive,inactive,inactive,–,–,inactive,inactive,inactive,inactive,inactive,inactive,inactive,inactive,inactive,inactive,–,–,inactive,inactive,inactive
CC[C@H]1OC(=O)[C@H](C)[C@@H](O[C@H]2C[C@@](C)(OC)[C@@H](O)[C@H](C)O2)[C@H](C)[C@@H](O[C@@H]2O[C@H](C)C[C@H](N(C)C)[C@H]2O)[C@](C)(O)C[C@@H](C)[C@@H]2N[C@@H](COCCOC)O[C@@H]([C@H]2C)[C@]1(C)O,inactive,inactive,inactive,inactive,–,inactive,inactive,inactive,inactive,inactive,–,inactive,inactive,inactive,inactive,–,–,inactive,inactive,–
